This note sets out measurements from PubChem BioAssay.

Assay [1] in a line: inhibitors of TNFa-induced NFkB p65 translocation, primary screen, imaging, HUVEC, MLSMR starter and 10KST1 sets (AID 438).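 Also: compound added about 3h40 before a 20 min TNFalpha stimulation.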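 As to inhibition: signal is the nuclear over cytoplasmic p65 intensity ratio per well.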 Conditions: HUVEC TNFa-induced p65 nuclear translocation; cell count: measured here: nuclei count (cytotoxicity indicator), at 2.08 µM; inhibition: at 2 µM, stronger effect = higher value, 0% TNFa-plus-vehicle, 100% no-TNFa wells.
Assay [2] is described as follows: reduction of polyQ htt aggregates in cells – imaging, exon1htt(103Q)mCFP cells, high-content imaging, primary screen (AID 483;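 active = visual image review flags a hit and inhibition of aggregation exceeds 20%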;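 also: compound exposure lasted 3 days before fixation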;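 as to nuclei count: percent of the per-plate median nuclei count of sample wells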). To be noted: exon1htt(103Q)mCFP cell line, aggregate imaging, at 2 µM; inhibition of aggregation: stronger effect = higher value; nuclei count: measured here: cell count, toxicity.
The nature of assay [3]: endothelial E-selectin expression blockers – imaging, HUVEC, immunofluorescence, MLSMR starter and 10KST1 sets, primary screen (AID 487;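 active = visually confirmed hit in the image check and inhibition above 20%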;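 as to inhibition: signal is fraction of cell area covered by stained E-selectin grains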;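 as to nuclei count: 100% = median nuclei count of all wells on the same plate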). Conditions: HUVEC TNFalpha-induced E-selectin immunofluorescence imaging, at 2 µM; inhibition: stronger effect = higher value; nuclei count: measured here: cell number, toxicity.
Assay [4] concerns the target Voltage-gated potassium channel subunit beta-2 (Rattus norvegicus) (UniProt P62483). Briefly: inhibitors of rat Kvbeta2 reductase activity – biochemical, NADPH fluorescence, primary screen (AID 622;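 active = fluorescence slope higher than the sample average by over 3 SD, cut at about -0.22 in these data, passing the limit was not always enough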;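 also: slope of raw intensity against log time taken from 70 to 1610 s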). Conditions: recombinant KvBeta, 4-cyanobenzaldehyde reduction, at 10 µM, stronger effect = higher value.
For assay [5] the target is unchanged. Briefly: enhancers of rat Kvbeta2 NADPH turnover – biochemical, NADPH fluorescence, primary screen (AID 623;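 active = NADPH fluorescence slope more negative than the mean of all samples by about 3 SD, 99.7% confidence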;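 also: fluorescence intensity change per second fitted from 20 to 320 s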). Conditions: Recombinant KvBeta, NADPH fluorescence decrease slope, 10 min; at 10 µM; stronger effect = lower value.
In assay [6] the target is Alpha-2C adrenergic receptor (Homo sapiens) (UniProt P18825). Briefly: compounds altering alpha2C-coupled GIRK flux – cell-based, HEK293 alpha2C/GIRK1/2, thallium flux, primary screen (AID 624;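 active = fluorescence slope after compound addition differing from the mean of all screened samples at 99.7% confidence, in either direction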;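 also: slope of fluorescence ratio to pre-addition baseline per second over 15 to 24 s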). To be noted: thallium flux BTC fluorescence, at 10 µM, actives lie on both sides.
Sequence of Alpha-2C adrenergic receptor (Homo sapiens) (P18825 whole entry, looked up): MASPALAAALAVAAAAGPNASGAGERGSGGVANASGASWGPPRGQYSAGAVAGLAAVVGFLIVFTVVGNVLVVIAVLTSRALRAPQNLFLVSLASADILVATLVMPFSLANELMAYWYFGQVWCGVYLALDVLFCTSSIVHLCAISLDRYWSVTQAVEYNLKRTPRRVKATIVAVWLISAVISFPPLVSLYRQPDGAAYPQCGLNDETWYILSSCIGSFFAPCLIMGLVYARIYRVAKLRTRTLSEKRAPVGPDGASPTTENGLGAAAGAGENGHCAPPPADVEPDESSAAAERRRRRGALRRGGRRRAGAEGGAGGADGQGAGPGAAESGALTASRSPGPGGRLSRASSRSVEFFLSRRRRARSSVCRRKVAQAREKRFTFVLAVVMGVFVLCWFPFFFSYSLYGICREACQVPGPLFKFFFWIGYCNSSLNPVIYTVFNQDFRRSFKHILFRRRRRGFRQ
A short description of assay [7]: blockers of RIG-like receptor reporter activation – cell-based, Sendai virus stimulus, luciferase, 10K MLSCN set, TLR/RLR signaling modifier project, primary screen (AID 602276;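 active = inhibition at or above 50% at 10 µM; inactive = inhibition below 50%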;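 also: firefly luciferase from ISG56 promoter only with Renilla not read in this screen; 0% = Sendai virus plus DMSO and 100% = medium plus DMSO without virus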). To be noted: HEK293 RL24 IRF3 luciferase reporter, at 10 µM, stronger effect = higher value. In general terms: In a reporter assay the amount or activity of a reporter protein is the signal.
The nature of assay [8]: TLR3 IRF3 reporter activation blockers – cell-based, poly I:C stimulus, luciferase, 10K MLSCN set, primary screen (AID 602277;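 active = inhibition of the reporter signal at or above 50%; inactive = inhibition below 50%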). Conditions: HEK293-TLR3 RL24 IRF3 luciferase reporter, at 10 µM, stronger effect = higher value.

Molecules are shown by their SMILES. Active and inactive are the calls of the source.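 The calls were made as follows, unless noted: active = inhibition above 20% together with a positive visual image hit; inconclusive = visual image hit but inhibition not above 20%; inactive = no visual image hit.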

The term inhibition denotes the change of the read-out against control, counted positive when it falls.

Sequence of Voltage-gated potassium channel subunit beta-2 (Rattus norvegicus) (P62483 whole entry, looked up): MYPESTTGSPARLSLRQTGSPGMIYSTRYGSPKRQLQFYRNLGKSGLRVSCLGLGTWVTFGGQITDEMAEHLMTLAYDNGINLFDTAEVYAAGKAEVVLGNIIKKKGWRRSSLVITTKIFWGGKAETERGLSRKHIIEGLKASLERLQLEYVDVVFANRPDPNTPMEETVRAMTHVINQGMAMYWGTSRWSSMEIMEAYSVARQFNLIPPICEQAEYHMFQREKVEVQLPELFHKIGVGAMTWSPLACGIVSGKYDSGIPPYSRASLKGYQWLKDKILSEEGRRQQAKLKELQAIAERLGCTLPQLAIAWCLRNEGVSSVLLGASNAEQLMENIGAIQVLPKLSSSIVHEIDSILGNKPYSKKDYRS

For the compound `O=c1[nH]c(NCc2ccccc2)nc2c1CCCC2`, the cell count in assay [1] was determined as 580. For the same compound, the inhibition in assay [1] was 4.4% (inactive); in assay [3], 46% (inactive); in assay [7], -1.14% (inactive); in assay [8], -4.72% (inactive). The inhibition of aggregation in assay [2] was -3.3% (inactive). The nuclei count is 112% in assay [2] and 101% in assay [3]. In addition, the fluorescence slope in assay [4] is -0.348 (inactive). Moreover, the NADPH fluorescence slope in assay [5] was -3.1e-05 (inactive). Besides, the slope in assay [6] was 0.00472 (inactive).

As for `O=C1c2ccccc2S(=O)(=O)N1Cc1nnc(-c2ccccc2Br)o1`, in assay [1], the cell count was 536. Also, the inhibition is -4.9% (inactive) in assay [1], 51.8% (active) in assay [3], 16.6% (inactive) in assay [7] and 20.8% (inactive) in assay [8]. Besides, in assay [2], the inhibition of aggregation was -9.2% (inactive). The nuclei count turned out to be 106% in assay [2] and 99.5% in assay [3]. In addition, the fluorescence slope in assay [4] is -0.488 (inactive). Besides, the NADPH fluorescence slope in assay [5] is -6e-05 (inactive). Besides, in assay [6], the slope was 0.00709 (inactive).

As to `O=C(CS(=O)CC(=O)Nc1cccc2c1CCCC2)Nc1ccc(F)cc1` (centres undefined), the cell count in assay [1] amounted to 210. The inhibition in assay [1] is 2.1% (inactive); in assay [3], 26.9% (inactive); in assay [7], 12.7% (inactive); in assay [8], 18.9% (inactive). Besides, the inhibition of aggregation in assay [2] was -8.6% (inactive). Besides, the nuclei count in assay [2] was determined as 84.1%; in assay [3], 80.2%. Moreover, the fluorescence slope in assay [4] was -0.621 (inactive). For the same compound, the NADPH fluorescence slope in assay [5] is 1e-05 (inactive). Further, the slope in assay [6] is 0.00343 (inactive).

In the case of `CC1(C)CC(=O)C2=C(C1)OC(=O)C2(NC(=O)c1cccs1)C(F)(F)F` (centres undefined), in assay [1], the cell count is 607. Moreover, the inhibition was -8.2% (inactive) in assay [1], -9.5% (inactive) in assay [3], 1.37% (inactive) in assay [7] and 15.7% (inactive) in assay [8]. In assay [2], the inhibition of aggregation was 5.3% (inactive). Further, the results for the nuclei count in assay [2] and in assay [3] were 104% and 85.7%, respectively. In addition, the fluorescence slope in assay [4] was -0.598 (inactive). Also, in assay [5], the NADPH fluorescence slope is -4.5e-05 (inactive). Also, the slope in assay [6] was 0.00633 (inactive).

Turning to `C=CCOc1ccc(C2/C(=C(\O)c3c(C)[nH]c(C(=O)OC)c3C)C(=O)C(=O)N2CCN(C)C)cc1` (centres undefined), the cell count in assay [1] was determined as 462. Besides, the inhibition in assay [1] was 0.5% (inactive); in assay [3] it was -96.2% (inactive); in assay [7], 13.2% (inactive); in assay [8], 26.6% (inactive). For the same compound, in assay [2], the inhibition of aggregation is -6.9% (inactive). The nuclei count is 99.7% in assay [2] and 118% in assay [3]. Besides, the fluorescence slope in assay [4] is -0.536 (inactive). The NADPH fluorescence slope in assay [5] was -1.1e-05 (inactive). In assay [6], the slope was 0.00355 (inactive).

Regarding `COCCCN(Cc1ccccn1)S(=O)(=O)Cc1ccccc1`, the cell count in assay [1] turned out to be 510. Besides, the inhibition in assay [1] is -9.9% (inactive); in assay [3], 10% (inactive); in assay [7], 3.22% (inactive); in assay [8], 15.9% (inactive). Further, the inhibition of aggregation in assay [2] was 4.7% (inactive). Besides, the nuclei count stood at 97.4% in assay [2] and 102% in assay [3]. Also, the fluorescence slope in assay [4] was -0.517 (inactive). The NADPH fluorescence slope in assay [5] is 8e-06 (inactive). Also, in assay [6], the slope is 0.00578 (inactive).

With `CCOC(=O)C1=C(C)N=C2SCCC(=O)N2C1c1cc(Br)ccc1OC` (centres undefined), the cell count in assay [1] amounted to 466. Moreover, the inhibition in assay [1] was 2.7% (inactive); in assay [3], -16% (inactive); in assay [7] it was 17.2% (inactive); in assay [8] it was 20.9% (inactive). In assay [2], the inhibition of aggregation is -4.8% (inactive). Moreover, the figures for the nuclei count in assay [2] and in assay [3] were 108% and 85%, respectively. Besides, in assay [4], the fluorescence slope was -0.499 (inactive). Further, the NADPH fluorescence slope in assay [5] is 7.4e-06 (inactive). The slope in assay [6] is 0.00736 (inactive).

Take `Cc1nnc(N2C(=O)C(O)=C(C(=O)c3ccco3)C2c2ccc(F)cc2)s1` (centres undefined): in assay [1], the cell count worked out at 881. Besides, the inhibition in assay [1] was 4.6% (inactive); in assay [3] it was 2.7% (inactive); in assay [7], 12.3% (inactive); in assay [8], 19.7% (inactive). The inhibition of aggregation in assay [2] is -4.4% (inactive). For the same compound, the nuclei count in assay [2] came to 122%; in assay [3], 123%. In addition, the fluorescence slope in assay [4] was -0.601 (inactive). For the same compound, the NADPH fluorescence slope in assay [5] is -4.6e-05 (inactive). In addition, in assay [6], the slope is 0.00826 (inactive).

With `CCOC(=O)c1[nH]c2ccccc2c1NC(=O)C(C)(C)C`, the cell count in assay [1] was found to be 692. The inhibition in assay [1] was -10.7% (inactive); in assay [3] it was -30.2% (inactive); in assay [7] it was 13.4% (inactive); in assay [8], 45.1% (inactive). In addition, the inhibition of aggregation in assay [2] was -8.7% (inactive). Besides, the results for the nuclei count in assay [2] and in assay [3] were 117% and 105%, respectively. The fluorescence slope in assay [4] was -0.586 (inactive). In addition, the NADPH fluorescence slope in assay [5] is -4.7e-05 (inactive). Further, the slope in assay [6] is 0.00597 (inactive).

In the case of `COc1cc(C(=O)OCC(=O)N(C)Cc2ccccc2)cc(OC)c1OC`, in assay [1], the cell count is 405. Besides, the inhibition in assay [1] is 5.1% (inactive); in assay [3] it was -264% (inactive); in assay [7], 15.1% (inactive); in assay [8] it was 20.6% (inactive). Besides, the inhibition of aggregation in assay [2] was -1.2% (inactive). Besides, the nuclei count was 110% in assay [2] and 119% in assay [3]. Besides, the fluorescence slope in assay [4] is -0.535 (inactive). Further, the NADPH fluorescence slope in assay [5] is -0.00012 (inactive). Besides, the slope in assay [6] was 0.00533 (inactive).

As to `Cc1cccc(-c2cc3nc4c(c(N5CCOCC5)n3n2)CCCC4)c1`, the cell count in assay [1] came out at 621. Also, the inhibition in assay [1] was -7.5% (inactive); in assay [3], -74.2% (inactive); in assay [7], -9.84% (inactive); in assay [8] it was 33.5% (inactive). Further, the inhibition of aggregation in assay [2] was 1.5% (inactive). Also, the nuclei count in assay [2] turned out to be 107%; in assay [3], 101%. Further, the fluorescence slope in assay [4] is -0.399 (inactive). Also, the NADPH fluorescence slope in assay [5] was 1e-05 (inactive). Besides, the slope in assay [6] was 0.00597 (inactive).

As for `COc1ccc(CCn2c(C)cc(C(=O)CSc3nnnn3C)c2C)cc1`, in assay [1], the cell count worked out at 441. Also, the inhibition in assay [1] is -1.5% (inactive); in assay [3], -45.2% (inactive); in assay [7] it was 0.703% (inactive); in assay [8], -19.8% (inactive). In addition, the inhibition of aggregation in assay [2] is -14.4% (inactive). Further, the values for the nuclei count in assay [2] and in assay [3] were 131% and 110%, respectively. For the same compound, the fluorescence slope in assay [4] is -0.412 (inactive). Moreover, in assay [5], the NADPH fluorescence slope was 4.6e-05 (inactive). Moreover, the slope in assay [6] is 0.00361 (inactive).

With `O=C(NCc1ccc(F)cc1)C1CCN(C(=O)NCc2ccccc2)CC1`, the cell count in assay [1] is 643. For the same compound, the inhibition in assay [1] was -3.5% (inactive); in assay [3], -18.5% (inactive); in assay [7], 5.76% (inactive); in assay [8], 32.5% (inactive). Moreover, the inhibition of aggregation in assay [2] was 2.3% (inactive). For the same compound, the nuclei count in assay [2] worked out at 110%; in assay [3], 106%. For the same compound, in assay [4], the fluorescence slope is -0.448 (inactive). In addition, the NADPH fluorescence slope in assay [5] was -4.9e-05 (inactive). Moreover, the slope in assay [6] was 0.00381 (inactive).

For the compound `COCCn1c(SCC(=O)N2CCc3ccccc32)nc2c(c1=O)SC(C)C2` (centres undefined), the cell count in assay [1] was determined as 499. The inhibition was -4.4% (inactive) in assay [1], -0.4% (inactive) in assay [3], 1.65% (inactive) in assay [7] and 22.3% (inactive) in assay [8]. Besides, the inhibition of aggregation in assay [2] is 13% (inactive). For the same compound, the nuclei count in assay [2] came out at 87.2%; in assay [3], 109%. Moreover, in assay [4], the fluorescence slope is -0.45 (inactive). Further, in assay [5], the NADPH fluorescence slope was -1.4e-05 (inactive). Further, the slope in assay [6] is 0.00569 (inactive).
